Laboratory results: PubChem BioAssay AID488777 (Sanford-Burnham Center for Chemical Genomics, 2010)
Values joined by “and” are separate entries in the source; they are usually repeats but may differ in a detail not shown here. Identical values can stand only once. Unmarked numbers belong to inactive results. Active and inactive are the calls of the source. The rule behind the calls is not given here.

Assay: assay artefact check, AlphaScreen readout interference – biochemical, artefact control for SUMOylation inhibitor project, SAR follow-up (AID 488777)
Conditions: purified counter-screen enzymes, TR-FRET, 60 min

SMILES	IC50
COC(=O)C1=C(C(=O)OC)C2(C(Cc3ccc(OC(F)(F)F)cc3)Nc3ccccc3)C=CC1O2 (stereo not drawn)	> 100 µM
CCCCn1c(NC(=O)C2CCCCC2)c(C#N)c2nc3ccccc3nc21	> 100 µM
CCCCn1c(NC(=O)c2ccccc2)c(C#N)c2nc3ccccc3nc21	65.2 µM (active) and 91.7 µM (active)
CCCCn1c(NC(=O)c2ccc(Cl)cc2)c(C#N)c2nc3ccccc3nc21	54.4 µM (active)
CCCCn1c(NC(=O)c2ccccc2)c(S(=O)(=O)c2ccc(C)cc2)c2nc3ccccc3nc21	> 100 µM
CCC[C@@H](Nc1ccccc1)C12C=CC(O1)C(C(=O)OC)=C2C(=O)OC (stereo partly drawn)	> 100 µM
CCCC1=NN(c2ccc(C(=O)O)cc2)C(=O)/C1=C/c1ccc(OCc2ccccc2)c(OC)c1	> 100 µM
CCCCn1c(NC(=O)c2ccccc2Cl)c(S(=O)(=O)c2ccccc2)c2nc3ccccc3nc21	> 100 µM
COC(=O)C1=C(C(=O)OC)C2([C@@H](Cc3ccc(C)cc3)Nc3ccccc3)C=CC1O2 (stereo partly drawn)	> 100 µM
COC(=O)C1=C(C(=O)OC)C2([C@H](Cc3ccc(C)cc3)Nc3ccccc3)C=CC1O2 (stereo partly drawn)	> 100 µM
CCCCn1c(NC(=O)c2ccc(OC)cc2)c(S(=O)(=O)c2ccc(C)cc2)c2nc3ccccc3nc21	> 100 µM
c1ccc(CC(Nc2ccccc2)c2ccco2)cc1 (stereo not drawn)	> 100 µM
CCCCn1c(NC(=O)c2ccccc2Cl)c(C#N)c2nc3ccccc3nc21	> 100 µM
